Data from PubChem BioAssay (NCATS).
Several values for one entry are separate records, joined by “and”; a condition that tells them apart may be missing. Equal entries are not always repeated. Results filed as inconclusive are left out. Where a call stands in place of a potency, no number is given. Activity calls are given as the source filed them. Unless noted, calls come from the whole dose curve; as a rule, active = well fitted curve in the direction sought with a large enough effect; inconclusive = small, poorly fitted or top-dose-only effect, or another doubt; inactive = no such curve, though single readings can be large; an effect the other way counts as inactive or inconclusive.

Tests used:
[1] = Quantitative high throughput screen for delayed death inhibitors of the malarial parasite plastid, 48 hour incubation (AID 488752); note: nearly all actives have a fitted effect of over 65% in size
How it was run: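 One parasite generation (48 h, 37 C, 5% CO2) of luciferase-reporter P. falciparum in erythrocytes is run with test compound; decreased luminescence indicates inhibited growth.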

[2] = biological target: Thioredoxin reductase 1, cytoplasmic (Rattus norvegicus) (UniProt O89049); test: qHTS Assay for Substrates of Mammalian Selenoprotein Thioredoxin Reductase 1 (TrxR1) (AID 488772);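 note: NADPH fluorescence in the first read after selenite addition and not the 8 min delta; series mostly up to about 57 µM; a drop in NADPH fluorescence below the no-compound background marks a TrxR1 substrate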
Chain of Thioredoxin reductase 1, cytoplasmic (Rattus norvegicus) (O89049 whole entry, looked up): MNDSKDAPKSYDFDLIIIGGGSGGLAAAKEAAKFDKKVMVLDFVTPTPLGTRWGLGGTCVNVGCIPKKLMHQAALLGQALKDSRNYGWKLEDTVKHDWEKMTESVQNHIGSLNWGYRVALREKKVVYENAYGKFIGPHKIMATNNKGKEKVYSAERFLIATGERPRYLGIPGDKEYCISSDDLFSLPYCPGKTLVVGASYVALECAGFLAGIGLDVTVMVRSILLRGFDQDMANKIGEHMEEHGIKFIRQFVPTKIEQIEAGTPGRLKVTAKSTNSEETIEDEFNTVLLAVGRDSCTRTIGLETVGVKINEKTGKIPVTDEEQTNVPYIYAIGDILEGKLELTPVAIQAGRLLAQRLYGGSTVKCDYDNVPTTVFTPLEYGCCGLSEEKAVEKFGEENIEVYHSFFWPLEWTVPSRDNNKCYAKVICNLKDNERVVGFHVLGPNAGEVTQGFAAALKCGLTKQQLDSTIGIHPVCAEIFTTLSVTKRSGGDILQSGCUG
How it was run: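 Quantitative HTS in Tris-HCl buffer at pH 7.5 with EDTA and Tween-20, using rat TrxR1, 400 uM NADPH and 400 uM selenite (final). A fall in initial NADPH fluorescence relative to background marked substrate behaviour.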

[3] = biological target: Thioredoxin reductase 1, cytoplasmic (Rattus norvegicus) (UniProt O89049); test: qHTS Assay for Inhibitors of Mammalian Selenoprotein Thioredoxin Reductase 1 (TrxR1) (AID 488773); conditions: Potency: inhibition;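 note: drop in NADPH fluorescence over an 8 min run after selenite addition; series mostly up to about 57 µM; nearly all actives have a fitted effect of over 40% in size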
How it was run: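 Steps: enzyme (90 nM) plus NADPH (400 uM final), 5 min at ~22 deg C; compound added, 15 min; selenite (400 uM final) added; fluorescence followed for 8 min. Concentration-response curves derived from the normalized delta values.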

[4] = biological target: Flap endonuclease 1 (Homo sapiens) (UniProt P39748); test: qHTS Validation Assay for the Inhibitors of Human Flap endonuclease 1 (FEN1) (AID 488816)
How it was run: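 FEN1, dispensed as a 10 nM reagent, was preincubated with pin-transferred compounds for 15 min at room temperature before substrate was added (50 nM final). Plates were read at 0 and 15 min, and a four-parameter Hill equation was fitted to the concentration-response data.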

[5] = biological target: M-phase phosphoprotein 8 (Homo sapiens) (UniProt Q99549); test: qHTS Validation Assay for Inhibitors for MPP8 Chromodomain Interactions with Methylated Histone Tails (AID 488949); note: top concentration of the series differs between compounds; nearly all actives have a fitted effect of over 55% in size
Chain of M-phase phosphoprotein 8 (Homo sapiens) (Q99549 whole entry, looked up): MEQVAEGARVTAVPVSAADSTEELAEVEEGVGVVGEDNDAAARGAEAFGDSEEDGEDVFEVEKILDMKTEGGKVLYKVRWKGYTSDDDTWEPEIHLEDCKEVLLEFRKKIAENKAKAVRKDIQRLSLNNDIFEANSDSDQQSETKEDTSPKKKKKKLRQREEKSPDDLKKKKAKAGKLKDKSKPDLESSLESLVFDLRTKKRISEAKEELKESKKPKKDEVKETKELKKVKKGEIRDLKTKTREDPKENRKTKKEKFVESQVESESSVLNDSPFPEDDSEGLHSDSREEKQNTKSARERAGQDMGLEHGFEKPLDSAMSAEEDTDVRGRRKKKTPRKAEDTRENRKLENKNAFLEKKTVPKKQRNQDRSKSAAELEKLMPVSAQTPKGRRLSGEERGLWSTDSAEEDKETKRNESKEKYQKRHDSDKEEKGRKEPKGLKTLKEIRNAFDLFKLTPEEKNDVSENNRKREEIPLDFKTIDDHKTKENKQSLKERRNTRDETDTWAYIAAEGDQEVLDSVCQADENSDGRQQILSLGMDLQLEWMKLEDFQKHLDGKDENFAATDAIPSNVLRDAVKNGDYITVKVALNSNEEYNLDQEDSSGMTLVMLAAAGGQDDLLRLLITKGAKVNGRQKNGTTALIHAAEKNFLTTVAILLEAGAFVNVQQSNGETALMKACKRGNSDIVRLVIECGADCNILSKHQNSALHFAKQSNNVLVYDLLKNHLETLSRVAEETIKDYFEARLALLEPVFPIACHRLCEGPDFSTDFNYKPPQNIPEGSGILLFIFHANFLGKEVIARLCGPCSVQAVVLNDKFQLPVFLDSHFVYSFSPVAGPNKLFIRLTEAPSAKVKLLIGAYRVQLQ
How it was run: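 MPP8 (50 nM) was pre-bound to 50 nM biotinylated H3(1-18)K9me3 peptide in PBS pH 7.4 with 0.01% Tween-20. Compounds were then added for 30 min at room temperature, and complex disruption was read by AlphaScreen with streptavidin donor and nickel-chelate acceptor beads.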

[6] = biological target: Methanococcus maripaludis chaperonin (MmCpn) (UniProt Q6LX38); test: High-Throughput Screening for Modulators of Cytosolic Chaperonin Activity: MmCpn Primary Screen (AID 488978);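 note: 50 nM MmCpn enzyme hydrolysing 30 µM ATP at 37 °C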
How it was run: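 MmCpn at 50 nM final was preincubated 5 min at RT with compound. ATP was then added at 30 uM final for 10 min at 37 C. ADP formed was detected by Transcreener HTRF (665/590 nm).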

[7] = biological target: Transient receptor potential cation channel subfamily V member 1 (Homo sapiens) (UniProt Q8NER1); test: HTS Assay for Compounds that Act as Enhancers of the Vanilloid Receptor 1 (AID 488979)
Chain of Transient receptor potential cation channel subfamily V member 1 (Homo sapiens) (Q8NER1 whole entry, looked up): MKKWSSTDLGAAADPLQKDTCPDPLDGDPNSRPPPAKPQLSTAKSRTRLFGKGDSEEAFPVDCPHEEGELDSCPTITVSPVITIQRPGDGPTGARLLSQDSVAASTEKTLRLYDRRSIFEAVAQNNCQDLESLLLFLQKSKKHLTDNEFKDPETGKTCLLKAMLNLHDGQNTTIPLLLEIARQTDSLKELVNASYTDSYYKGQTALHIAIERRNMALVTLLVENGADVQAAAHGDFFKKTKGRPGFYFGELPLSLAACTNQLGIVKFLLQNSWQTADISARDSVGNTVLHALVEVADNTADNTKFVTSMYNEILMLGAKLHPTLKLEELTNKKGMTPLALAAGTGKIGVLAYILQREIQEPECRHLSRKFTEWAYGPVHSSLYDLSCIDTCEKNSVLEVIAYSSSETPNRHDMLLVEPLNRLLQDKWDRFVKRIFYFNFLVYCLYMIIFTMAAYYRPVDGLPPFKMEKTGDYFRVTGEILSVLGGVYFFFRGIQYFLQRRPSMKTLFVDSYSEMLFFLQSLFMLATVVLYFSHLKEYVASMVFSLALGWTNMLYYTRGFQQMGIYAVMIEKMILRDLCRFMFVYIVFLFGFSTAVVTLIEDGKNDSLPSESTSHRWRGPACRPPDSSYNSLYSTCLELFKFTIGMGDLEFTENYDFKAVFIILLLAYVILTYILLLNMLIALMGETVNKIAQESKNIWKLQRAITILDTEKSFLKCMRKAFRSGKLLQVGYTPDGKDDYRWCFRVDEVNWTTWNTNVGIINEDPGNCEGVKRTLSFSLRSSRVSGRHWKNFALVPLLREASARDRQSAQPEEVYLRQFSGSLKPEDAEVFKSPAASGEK
How it was run: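 TRPV1-expressing cells loaded with Fluo-8 calcium dye; compounds added and calcium influx read kinetically for 3 min (agonist phase), then capsaicin at EC20 added and read 2 min more for enhancement. Fluorescence ex 480/em 520 nm.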

[8] = biological target: Thyrotropin receptor (Homo sapiens) (UniProt P16473); test: qHTS Assay for Antagonists of the Thyroid Stimulating Hormone Receptor (AID 488980); note: series mostly up to about 58 µM
How it was run: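 TSHR-transfected HEK293 cells (2000/well) in HEPES-buffered HBSS with 70 uM RO 20-1724 were stimulated with 4 nM TSH (EC80, final) in the presence of compound. cAMP was measured by HTRF competition after lysis and 30 min at RT.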

[9] = biological target: D(1A) dopamine receptor (Homo sapiens) (UniProt P21728); test: HTS Assay for Allosteric Agonists of the Human D1 Dopamine Receptor: Primary Screen for Agonists (AID 488981)
Chain of D(1A) dopamine receptor (Homo sapiens) (P21728 whole entry, looked up): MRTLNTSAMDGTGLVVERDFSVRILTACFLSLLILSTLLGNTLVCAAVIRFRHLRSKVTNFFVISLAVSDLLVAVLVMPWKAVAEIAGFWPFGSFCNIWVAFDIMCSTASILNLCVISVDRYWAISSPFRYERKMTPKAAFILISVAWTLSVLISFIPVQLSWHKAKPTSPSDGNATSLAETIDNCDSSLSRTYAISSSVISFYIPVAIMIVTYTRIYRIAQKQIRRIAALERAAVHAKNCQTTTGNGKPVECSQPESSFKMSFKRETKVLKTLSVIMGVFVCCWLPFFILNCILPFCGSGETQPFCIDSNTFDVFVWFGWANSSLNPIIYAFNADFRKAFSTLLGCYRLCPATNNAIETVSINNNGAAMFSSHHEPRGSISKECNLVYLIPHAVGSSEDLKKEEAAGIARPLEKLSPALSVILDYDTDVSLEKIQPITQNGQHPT
How it was run: (§1)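 Tetracycline-induced HEK293 T-REx cells force-coupled to calcium signalling were incubated overnight at 30 C and dye-loaded at room temperature. Calcium flux over 180 s after compound addition flagged agonists; a further 180 s read after EC20 dopamine flagged potentiators.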

[10] = biological target: D(1A) dopamine receptor (Homo sapiens) (UniProt P21728); test: HTS Assay for Allosteric Agonists of the Human D1 Dopamine Receptor: Primary Screen for Potentiators (AID 488982)
How it was run: as §1

[11] = Validation screen for small molecules that induce genotoxicity in human embryonic kidney (HEK293T) cells expressing luciferase-tagged ELG1 (AID 493106)
How it was run: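 Reporter-gene quantitative HTS in HEK293T cells carrying luciferase-tagged ELG1, whose level climbs under genotoxic stress. Compound exposure lasts 16 hr at 37 °C before luciferase detection.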

[12] = biological target: ATPase family AAA domain-containing protein 5 (Homo sapiens) (UniProt Q96QE3); test: Validation screen for small molecules that inhibit ELG1-dependent DNA repair in human embryonic kidney (HEK293T) cells expressing luciferase-tagged ELG1 (AID 493107);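 note: cells co-treated with the DNA-damaging agent 5-fluorouridine alongside compound; series mostly up to about 46 µM; inhibitors lower the ELG1-luciferase luminescence signal; nearly all actives have a fitted effect of over 70% in size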
Chain of ATPase family AAA domain-containing protein 5 (Homo sapiens) (Q96QE3 whole entry, looked up, the tested form may be a part): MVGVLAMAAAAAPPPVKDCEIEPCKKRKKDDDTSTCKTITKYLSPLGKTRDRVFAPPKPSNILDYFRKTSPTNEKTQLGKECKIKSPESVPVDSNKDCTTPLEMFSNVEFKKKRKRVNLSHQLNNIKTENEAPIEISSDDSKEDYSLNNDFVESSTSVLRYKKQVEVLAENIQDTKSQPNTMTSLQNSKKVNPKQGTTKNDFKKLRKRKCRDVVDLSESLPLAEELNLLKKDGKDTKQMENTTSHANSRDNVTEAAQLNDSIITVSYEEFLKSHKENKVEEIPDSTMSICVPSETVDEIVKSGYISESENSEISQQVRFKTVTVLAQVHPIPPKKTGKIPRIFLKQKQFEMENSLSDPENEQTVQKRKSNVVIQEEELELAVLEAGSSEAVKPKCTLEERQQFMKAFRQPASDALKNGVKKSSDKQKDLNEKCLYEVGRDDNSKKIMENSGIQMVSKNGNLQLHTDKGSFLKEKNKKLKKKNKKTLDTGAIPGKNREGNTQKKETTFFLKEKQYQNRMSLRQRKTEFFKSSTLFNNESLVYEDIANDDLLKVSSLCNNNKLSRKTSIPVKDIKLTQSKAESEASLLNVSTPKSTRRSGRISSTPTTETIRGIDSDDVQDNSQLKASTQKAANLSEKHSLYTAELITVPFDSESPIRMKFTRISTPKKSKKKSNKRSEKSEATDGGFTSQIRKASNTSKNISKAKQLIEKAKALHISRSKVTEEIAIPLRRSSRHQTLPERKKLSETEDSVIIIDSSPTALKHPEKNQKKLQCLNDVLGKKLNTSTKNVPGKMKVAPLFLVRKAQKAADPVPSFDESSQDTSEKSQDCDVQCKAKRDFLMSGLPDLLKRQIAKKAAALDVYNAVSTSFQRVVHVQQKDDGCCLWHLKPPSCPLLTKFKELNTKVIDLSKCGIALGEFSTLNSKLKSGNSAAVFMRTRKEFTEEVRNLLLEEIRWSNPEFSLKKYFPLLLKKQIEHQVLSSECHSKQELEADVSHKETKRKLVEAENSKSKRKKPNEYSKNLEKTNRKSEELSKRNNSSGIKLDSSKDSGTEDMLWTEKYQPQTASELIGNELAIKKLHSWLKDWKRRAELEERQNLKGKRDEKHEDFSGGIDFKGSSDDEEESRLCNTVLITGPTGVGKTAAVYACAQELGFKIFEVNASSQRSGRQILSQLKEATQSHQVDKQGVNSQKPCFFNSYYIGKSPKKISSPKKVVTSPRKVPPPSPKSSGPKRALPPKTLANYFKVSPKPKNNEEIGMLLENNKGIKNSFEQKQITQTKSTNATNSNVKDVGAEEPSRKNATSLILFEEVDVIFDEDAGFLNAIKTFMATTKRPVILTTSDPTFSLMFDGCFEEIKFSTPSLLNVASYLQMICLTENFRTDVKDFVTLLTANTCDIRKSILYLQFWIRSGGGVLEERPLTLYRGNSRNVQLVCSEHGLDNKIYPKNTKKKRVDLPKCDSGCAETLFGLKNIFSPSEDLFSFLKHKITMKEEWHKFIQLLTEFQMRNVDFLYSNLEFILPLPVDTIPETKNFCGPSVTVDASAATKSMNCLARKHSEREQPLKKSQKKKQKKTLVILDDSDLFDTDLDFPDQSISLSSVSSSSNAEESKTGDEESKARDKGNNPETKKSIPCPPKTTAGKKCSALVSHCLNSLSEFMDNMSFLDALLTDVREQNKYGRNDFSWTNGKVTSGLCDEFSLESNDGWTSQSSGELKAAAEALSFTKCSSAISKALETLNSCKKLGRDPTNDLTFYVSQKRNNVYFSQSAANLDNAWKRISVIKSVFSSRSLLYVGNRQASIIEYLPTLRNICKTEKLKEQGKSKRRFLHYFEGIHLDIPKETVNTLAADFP
How it was run: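 Quantitative HTS in HEK293T cells carrying luciferase-tagged ELG1, stimulated with 5-fluorouridine alongside compound for 16 hr. Loss of luciferase signal marks inhibition of ELG1 response.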

[13] = biological target: Thyrotropin-releasing hormone receptor (Homo sapiens) (UniProt P34981); test: qHTS for Small Molecule Agonists and Allosteric Enhancers of Human TRH Receptor: Validation Screen for Agonists (AID 493127;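 active = calcium activation more than 3 SD above the typical response in the agonist read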;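 note: intracellular calcium rise by fluo-8 fluorescence before TRH EC20 addition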); conditions: TRH receptor agonist cell assay; at 2 µM; stronger effect = higher value
Chain of Thyrotropin-releasing hormone receptor (Homo sapiens) (P34981 whole entry, looked up): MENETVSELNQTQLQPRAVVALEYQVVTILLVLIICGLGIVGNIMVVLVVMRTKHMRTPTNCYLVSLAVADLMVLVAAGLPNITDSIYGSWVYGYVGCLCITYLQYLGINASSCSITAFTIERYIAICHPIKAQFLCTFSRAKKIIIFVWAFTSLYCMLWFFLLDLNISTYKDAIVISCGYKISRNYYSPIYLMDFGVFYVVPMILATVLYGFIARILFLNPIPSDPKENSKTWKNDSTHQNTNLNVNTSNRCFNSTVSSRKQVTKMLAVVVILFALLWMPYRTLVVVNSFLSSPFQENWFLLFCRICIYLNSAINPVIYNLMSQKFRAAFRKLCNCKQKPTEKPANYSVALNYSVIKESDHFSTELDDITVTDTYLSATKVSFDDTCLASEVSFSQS
How it was run: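 Gq-coupled calcium mobilization in TRHR cells after compound addition, monitored kinetically with fluo-8 dye on an FDSS reader.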

[14] = Nrf2 qHTS screen for inhibitors: Validation (AID 493153; active = well fitted inhibition curve with a large enough effect in the main read-out, with a control signal flat, not every such curve was filed as active); conditions: viability change: measured here: cytotoxicity max response
How it was run: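 Dose-response validation uses reporter A549 cells with firefly luciferase under an antioxidant response element. Compounds stay on cells 18-24 h at 37°C, and luminescence indicates Nrf2-driven transcription.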

[15] = qHTS for Inhibitors of Cell Surface uPA Generation: Validation Assay (AID 493164);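 note: RAW 264.7 macrophage cells exposed to compound for 18 h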
How it was run: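 RAW 264.7, 4000 cells/well, o/n plating; cpd 7-pt 1:5 dilution 2.45 nM–38.3 uM final; 18 h, 37 C/5% CO2; ATP-Lite, 5 s luminescence exposure.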

[16] = biological target: Galactokinase (Homo sapiens) (UniProt P51570); test: qHTS Validation Assay for Inhibitors of Human Galactokinase (GALK) (AID 493189)
How it was run: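 GALK (5 nM) with 35 uM ATP and 100 uM galactose in HEPES pH 8.0 with MgCl2, NaCl, DTT and BSA. Reaction ran 1 h at room temperature. Residual ATP read by Kinase-Glo Plus luminescence.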

[17] = biological target: Chromobox protein homolog 1 (Homo sapiens) (UniProt P83916); test: qHTS Validation Assay for Inhibitors of HP1-beta Chromodomain Interactions with Methylated Histone Tails (AID 488953);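 note: loss of AlphaScreen luminescence from HP1-beta binding biotinylated H3K9me3 peptide; series mostly up to about 110 µM; nearly all actives have a fitted effect of over 50% in size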
Chain of Chromobox protein homolog 1 (Homo sapiens) (P83916 whole entry, looked up): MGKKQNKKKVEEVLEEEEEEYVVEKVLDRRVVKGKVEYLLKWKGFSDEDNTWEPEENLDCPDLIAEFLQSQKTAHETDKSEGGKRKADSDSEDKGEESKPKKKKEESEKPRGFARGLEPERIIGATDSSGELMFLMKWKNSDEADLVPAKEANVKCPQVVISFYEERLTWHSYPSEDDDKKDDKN
How it was run: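 Measured as loss of AlphaScreen luminescence from streptavidin donor and nickel acceptor beads (10 ug/mL final) bridging HP1-beta and biotin-H3(1-18)K9me3, each 50 nM. Compounds met the preassembled complex for 30 min at RT.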

| SMILES | Potency [1] | outcome [2] | Potency [3] | Potency [4] | Potency [5] | outcome [6] | outcome [7] | outcome [8] | Potency [9] | outcome [10] | outcome [11] | Potency [12] | activation [13] | outcome [14] | viability change [14] | outcome [15] | outcome [16] | Potency [17] |
| --- | --- | --- | --- | --- | --- | --- | --- | --- | --- | --- | --- | --- | --- | --- | --- | --- | --- | --- |
| CNCCc1c[nH]c2ccc(O)cc12 | inactive | inactive | inactive | inactive | inactive | inactive | inactive | inactive | inactive | inactive | inactive | inactive | 1.06% (inactive) | inactive | 1.11% | inactive | inactive | – |
| CCCN(CCC)[C@@H]1CCc2ccc(O)cc2C1 | – | inactive | inactive | inactive | inactive | inactive | inactive | inactive | inactive | inactive | inactive | inactive | 0.938% (inactive) | inactive | 2.19% | inactive | inactive | inactive |
| O=C(O)Cc1cnc[nH]1 | – | inactive | inactive | inactive | inactive | inactive | inactive | inactive | inactive | inactive | inactive | inactive | 0.875% (inactive) | inactive | -0.284% | inactive | inactive | – |
| Cn1cnc(CCN)c1 | – | inactive | inactive | inactive | inactive | inactive | inactive | inactive | inactive | inactive | inactive | inactive | 0.562% (inactive) | inactive | -10.2% | inactive | inactive | inactive |
| COC(=O)[C@@H](N)CCCN=C(N)N[N+](=O)[O-] | – | inactive | inactive | inactive | inactive | inactive | – | – | inactive | inactive | inactive | inactive | – | inactive | -8.47% | inactive | – | inactive |
| CC[C@@H](C(N)=O)N1CCCC1=O | – | inactive | inactive | inactive | inactive | inactive | – | – | inactive | inactive | inactive | inactive | – | inactive | 0% | inactive | – | inactive |
| C[N+]1(C)C2CCC1CC(OC(=O)C(CO)c1ccccc1)C2 (stereo unspecified) | – | inactive | inactive | inactive | inactive | inactive | inactive | inactive | inactive | inactive | inactive | inactive | – | inactive | 9.4% and 1.15% | inactive | inactive | inactive |
| C#CCOC(=O)C1=CCCN(C)C1 | – | inactive | inactive | inactive | inactive | inactive | inactive | inactive | inactive | inactive | inactive | inactive | 3.19% (inactive) | inactive | -2.85% | inactive | inactive | inactive |
